Hits are enriched below; roughly 3.2% of the tested compounds scored in any of these assays.
VDR inh: Inhibitors of the vitamin D receptor (VDR): qHTS. Vitamin D3 receptor (Homo sapiens), P11473. VDR-SRC2-3 peptide fluorescence polarization, 2 h. Potency, µM, inactives show max response, negative = inhibition, actives largely listed as inhibitors. 0.93% of 400,000 active; note: potency is the fitted concentration of half-maximal effect
Target sequence (P11473 whole entry, looked up): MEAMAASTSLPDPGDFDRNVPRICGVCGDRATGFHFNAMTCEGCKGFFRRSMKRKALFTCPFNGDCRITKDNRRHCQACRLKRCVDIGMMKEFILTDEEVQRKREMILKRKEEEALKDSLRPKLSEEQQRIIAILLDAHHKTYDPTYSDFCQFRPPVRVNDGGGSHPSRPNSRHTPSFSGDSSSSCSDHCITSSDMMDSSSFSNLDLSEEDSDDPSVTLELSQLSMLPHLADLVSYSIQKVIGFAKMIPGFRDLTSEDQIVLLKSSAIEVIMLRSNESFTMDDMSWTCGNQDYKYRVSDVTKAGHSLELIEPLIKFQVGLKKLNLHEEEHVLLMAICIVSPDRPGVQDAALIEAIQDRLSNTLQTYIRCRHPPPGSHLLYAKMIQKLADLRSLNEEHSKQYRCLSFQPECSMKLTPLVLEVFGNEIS
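VDR–SRC2-3 interaction, FP format. Cmpds 23 nl via pintool, brief spin, 2 h ambient incubation.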
PLK1 PBD block: qHTS for Inhibitors of PLK1-PDB (polo-like kinase 1 - polo-box domain): Primary Screen. Serine/threonine-protein kinase PLK1 (Homo sapiens), P53350. Plk1 PBD binding of FITC phosphopeptide, fluorescence polarization. Potency, µM, inactives show max response, negative = inhibition, most hits filed as inhibitors. 2.8% of 360,000 active; note: potency is the fitted concentration of half-maximal effect; series mostly up to about 57 µM; nearly all actives have a fitted effect of over 65% in size
Coupling enz: qHTS Assay for Inhibitors of Fructose-1,6-bisphosphate Aldolase from Giardia Lamblia: Coupling assay counterscreen. coupling enzyme system counterscreen, AmpLite Red fluorescence. activity change, negative = inhibition, % at 58.2 µM, hits read low. 0.67% of 290,000 active. AID 2472, 2010; in the data active = activity change below about -30%
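Final compound at 57.5 uM, incubated 10 min at RT with coupling enzyme reagent (glyceraldehyde-3-phosphate), then 20 min with substrate and AmpLite Red detection. Fluorescence read at 525/598 nm; tests interference with the coupling assay, not aldolase inhibition.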
USP2a block: qHTS Assay for Inhibitors of Ubiquitin-specific Protease USP2a Using CHOP2 as the Reporter; Ubiquitin carboxyl-terminal hydrolase 2 (Homo sapiens), O75604; Potency, µM (top dose mostly 38.3 µM), without a hit: at the highest dose activity change, negative = inhibition, hits mostly inhibitors; 0.01% of 330,000 active; USP2 core, Ub-CHOP2 coupled fluorogenic reporter, 485/531;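 note: potency is the fitted concentration of half-maximal effect; plate controls were DMSO wells for no effect and full inhibition by NEM control for full effect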
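Deubiquitinase activity read as fluorescence (485/531 nm) after Ub-CHOP2 cleavage activates the enterokinase reporter on its substrate; USP2 core 10nM, Ub-CHOP2 and substrate 25nM each, 30min compound preincubation then 60min RT; data normalized to NEM, curves fitted.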
USP1-UAF1 inh: Inhibitors of USP1/UAF1: Primary Screen; Ubiquitin carboxyl-terminal hydrolase 1 (Homo sapiens), O94782; recombinant USP1/UAF1, Ub-Rhodamine cleavage fluorescence; Potency, µM (series often up to 57.1 µM), for the others: at the highest dose activity change, negative = inhibition, hits mostly inhibitors; 0.23% of 390,000 active; AID 743255, 2014; note: potency is the fitted concentration of half-maximal effect; nearly all actives have a fitted effect of over 60% in size
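Step one: compound is pinned into 1nM USP1/UAF1 in HEPES pH 7.8 buffer with TCEP. Step two: 15 min room-temperature incubation. Step three: Ub-Rho (150nM final) starts cleavage, tracked by fluorescence over six one-minute reads.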
GALK inhibitor: qHTS Assay for Inhibitors of Human Galactokinase (GALK); Purified GALK, Kinase-Glo residual ATP luminescence; Potency, µM (series often up to 57.5 µM), inactives show at the top dose activity change, negative = inhibition, usual class: inhibitors; 0.007% of 270,000 active; note: potency is the fitted concentration of half-maximal effect
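Kinase-Glo Plus luminescence measured ATP left after a 1 h room-temperature reaction. The reaction used 5 nM GALK, 100 uM galactose and 35 uM ATP at pH 8.0 (20 mM HEPES, 5 mM MgCl2, 60 mM NaCl, 1 mM DTT, 0.01% BSA).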
* = called active by the depositor. Unless noted, calls come from the whole dose curve; as a rule, active = well fitted curve in the direction sought with a large enough effect; inconclusive = small, poorly fitted or top-dose-only effect, or another doubt; inactive = no such curve, though single readings can be large; an effect the other way counts as inactive or inconclusive. Unless noted, % is set by controls: 0 for no effect and ±100 for the full control effect.

How did Cc1cc(-c2nnc(SCC(=O)Nc3ccccc3C(F)(F)F)n2N)n[nH]1 do in these assays?
VDR inh: inconclusive; PLK1 PBD block: 6µM*; Coupling enz: -1; USP2a block: 5%; USP1-UAF1 inh: -12%; GALK inhibitor: -4%

Results for CCc1ccc(/C=C2/SC(=S)N(CCCC(=O)Nc3ccccc3C(=O)O)C2=O)cc1 ?
VDR inh: inconclusive; PLK1 PBD block: 24µM*; USP2a block: 4%; USP1-UAF1 inh: -19%; GALK inhibitor: -8%

Results for O=C(Nc1ccc(F)cc1F)c1ccc2c(=O)n3c(nc2c1)CCC3 ?
VDR inh: 5%; PLK1 PBD block: -6%; USP2a block: 2%; USP1-UAF1 inh: -8%

Results for Cc1ccc(-c2c[n+](Cc3ccc(Cl)cc3)c3n2CCC3)cc1 ?
VDR inh: -5%; PLK1 PBD block: -5%; Coupling enz: 1; USP2a block: 11%; USP1-UAF1 inh: 5%; GALK inhibitor: -2%

Results for CCN(CC)CCCN1C(=O)C(O)=C(C(=O)c2cc3ccccc3o2)C1c1ccccn1 (stereo unspecified) ?
VDR inh: -10%; PLK1 PBD block: 27µM*; Coupling enz: 5; USP2a block: 3%; USP1-UAF1 inh: -20%; GALK inhibitor: 1%

How did O=C(Nc1ccccc1F)C(c1ccccc1)c1ccccc1 do in these assays?
VDR inh: 5%; PLK1 PBD block: -2%; USP1-UAF1 inh: 2%

Results for NNc1ccc(Cl)c(C(=O)O)c1 ?
VDR inh: -28%; PLK1 PBD block: 30µM*; Coupling enz: 4; USP2a block: 4%; USP1-UAF1 inh: -17%; GALK inhibitor: 5%

What do the screens show for `COc1ccc(C(=O)COC(=O)CCC(=O)c2cccs2)cc1`?
VDR inh: 2%; PLK1 PBD block: 1%; Coupling enz: -1; USP2a block: -1%; USP1-UAF1 inh: -14%; GALK inhibitor: -2%

Results for O=C(O)c1c(Cl)c(Cl)c(Cl)c(Cl)c1-c1c2cc(I)c(=O)c(I)c-2oc2c(I)c(O)c(I)cc12 ?
VDR inh: 5.6µM*; Coupling enz: 3

What do the screens show for `CNC(=O)N(O)C1N(/N=C/c2ccc(SC)cc2)C(=S)SC1(C)C` (stereo unspecified)?
VDR inh: 9%; PLK1 PBD block: -8%; Coupling enz: 1; USP2a block: 2%; USP1-UAF1 inh: -13%; GALK inhibitor: 1%

How did CCN(CC(=O)Nc1ccc(NC(C)=O)cc1)C(=O)/C=C/c1c(C)nn(-c2ccc(F)cc2)c1Cl do in these assays?
VDR inh: -9%; PLK1 PBD block: -1%; USP2a block: 2%; USP1-UAF1 inh: inconclusive

How did Cc1cc(C)cc(NC(=S)/C(=C(\[O-])c2ccc(Cl)cc2Cl)[n+]2ccccc2)c1 do in these assays?
VDR inh: -14%; PLK1 PBD block: 30µM*; Coupling enz: 0; USP2a block: -8%; USP1-UAF1 inh: -19%; GALK inhibitor: -5%

Results for O=C(Nc1ccccc1N1CCCCC1)c1ccc(-c2ccc(Cl)cc2)o1 ?
VDR inh: -18%; PLK1 PBD block: 27µM*; Coupling enz: -5; USP2a block: -1%; USP1-UAF1 inh: -23%; GALK inhibitor: 2%

What do the screens show for `O=C(CN1C(=O)COc2ccc(Cl)cc21)Nc1cccc(F)c1`?
VDR inh: 9%; USP1-UAF1 inh: -18%

How did CCCn1c(=O)c(C(=O)NCc2ccccc2Cl)c(O)c2ccccc21 do in these assays?
VDR inh: -1%; PLK1 PBD block: 1%; Coupling enz: 0; USP2a block: 3%; USP1-UAF1 inh: -23%; GALK inhibitor: -2%

How did CCOc1ccc(CCNC(=O)c2cccc(S(=O)(=O)N3CCCCC3)c2)cc1OCC do in these assays?
VDR inh: 1%; PLK1 PBD block: -12%; USP2a block: 1%; USP1-UAF1 inh: -10%

How did CC(C)Cn1c([N+](=O)[O-])nc2c1c(=O)[nH]c(=O)n2C do in these assays?
VDR inh: -18%; PLK1 PBD block: -1%; Coupling enz: -31*; USP2a block: 0%; USP1-UAF1 inh: -20%

What do the screens show for `O=C(c1ccc(Cl)c(S(=O)(=O)N2CCCCCC2)c1)N1CCN(CCO)CC1`?
VDR inh: -6%; PLK1 PBD block: -1%; Coupling enz: 4; USP2a block: 1%; USP1-UAF1 inh: -14%; GALK inhibitor: 0%

Results for CC(C)(C)c1ccc(C(=O)NCCC(=O)NCc2cccs2)cc1 ?
VDR inh: -21%; PLK1 PBD block: 27µM*; Coupling enz: 1; USP2a block: 2%; USP1-UAF1 inh: -13%; GALK inhibitor: 3%

What do the screens show for `CCCCNC(=O)CCn1c(=O)c2ccccc2n(CC(=O)N2CC(C)CC(C)C2)c1=O` (stereo unspecified)?
VDR inh: -14%; PLK1 PBD block: -1%; Coupling enz: 2; USP2a block: 1%; USP1-UAF1 inh: -3%; GALK inhibitor: 0%

What do the screens show for `Cc1ccc2cc(C(c3nnnn3CC3CCCO3)N3CCc4ccccc4C3)c(=O)[nH]c2c1` (stereo unspecified)?
VDR inh: 1%; PLK1 PBD block: -21%; Coupling enz: -38*; USP2a block: 2%; USP1-UAF1 inh: -15%; GALK inhibitor: -1%

Results for Cc1ccc(S(=O)(=O)N2CCOCC2)cc1NC(=O)CSc1ccc(Cl)cc1 ?
VDR inh: -22%; PLK1 PBD block: -22%; USP2a block: 2%; USP1-UAF1 inh: -20%

What do the screens show for `CN1OC[C@@H]2CN(S(=O)(=O)c3ccccc3)[C@H](c3ccccc3Br)C[C@@H]21`?
PLK1 PBD block: 1%

Results for COc1ccc(NC(=S)NNc2ccc([N+](=O)[O-])cc2S(=O)(=O)Nc2ccc(C)cc2C)cc1 ?
VDR inh: 45µM*; PLK1 PBD block: 27µM*; Coupling enz: -2; USP2a block: -8%; USP1-UAF1 inh: -23%; GALK inhibitor: -1%

Screening data as filed in PubChem BioAssay.
